# PTK2B oligo ant – Pyk2 (human) oligomerization antagonism; Q14289; Q293 cells, Pyk2 FERM NanoBiT luminescence; hits give low values; z-score (the deposit names both 25 µM and 10 µM); actives 0.83% (n = 99,000); AID 1347419;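 active = Z-score of -3 or lower, scaled per plate to the spread of control and sample wells; inactive = z-score above -3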;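 note: negative z-score means lost luminescence so less FERM oligomerization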
# CYP2C19 inh – blocks human cytochrome P450 2C19; actives 21% (n = 96,000); CYP2C19 Supersomes, luciferin-H EGE luminescence, 30 min; inhibition, % at 5 µM; P33261;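 active = CYP2C19 inhibition above a set limit at 5 µM in the primary screen, cut at about 50% in these data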;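 note: plate controls were negative control wells for no effect and 2.5 mM tranylcypromine positive control for full effect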
# CYP2C19 activ – increases human CYP2C19 enzyme activity. P33261. recombinant CYP2C19, luciferin-H EGE luminescence; hits give high values; 0 = fully inhibited enzyme, 1 = untreated enzyme. activation factor at 5 µM. 96,000 tested, under 10 active. AID 1025;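 active = activation factor of at least 2 at 5 µM in the primary screen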;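 note: 0 = wells with 2.5 mM tranylcypromine and 1 = vehicle-only wells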
# CYP2C9 activ – CYP2C9 (human) activation; P11712; recombinant CYP2C9, luciferin-H conversion, luminescence; hits give high values; factor 1 = untreated enzyme, 0 = blocked; activation factor at 5 µM; actives 1.4% (n = 96,000);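 active = activation factor of 2 or more for CYP2C9 at a 5 µM dose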;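 note: 0 = sulfaphenazole-blocked wells and 1 = vehicle-only wells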
# CYP2C9 inhib – blocks human cytochrome P450 2C9. P11712. CYP2C9 Supersomes, luciferin-H conversion, luminescence. inhibition, % at 5 µM. actives 20% (n = 96,000);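 active = blocking of liver enzyme CYP2C9 beyond about 50% at 5 µM, limit read from the data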
# An asterisk follows results filed as active; / = no result shown. Only some compounds are listed: those with a hit (about 28% of all), similar ones and a draw of the others.
SMILES,PTK2B oligo ant,CYP2C19 inh,CYP2C19 activ,CYP2C9 activ,CYP2C9 inhib
CCC1Oc2ccc(C)cc2N(CC(=O)NCCN2C(C)CCCC2C)C1=O (stereo unspecified),2,-1,1,1.1,-8
CCOC(=O)Nc1ccc2c(c1)N(C(=O)CN1CCN(C)CC1)c1ccccc1S2,0.47,58*,0.4,0.8,22
COc1cccc(CNCc2ccc(SC)cc2)c1OC,0.49,100*,0,0.8,16
c1ccc(Cn2c(SCc3nc4ccccc4s3)nnc2-c2ccco2)cc1,0.03,88*,0.1,0.2,83*
CCOC(=O)c1c(NC(=O)CSc2nnc(CNc3ccc(Cl)cc3)o2)sc(C)c1C,-0.36,/,/,/,/
O=C(CCSc1nc(-c2ccco2)cc(C(F)(F)F)n1)NCCc1ccccc1,0.06,39,0.6,0.5,51*
COc1ccccc1N(Cc1cc2cccc(C)c2[nH]c1=O)C(=O)C(C)C,-0.45,20,0.8,0.6,38
CCn1c(SCC(=O)c2[nH]c(C)c(C(C)=O)c2C)nnc1-c1cccs1,-0.43,64*,0.4,0.7,29
CCOC(=O)c1cc2c(nc1N)CC(C)(CC)OC2 (stereo unspecified),0.28,92*,0.1,0.7,32
O=C(CSC1=NCCS1)Nc1ccnc2ccccc12,-0.01,32,0.7,0.6,38
COC(=O)C1=C(C)C(c2ccc(OC)cc2)NC(=S)N1 (stereo unspecified),-0.3,31,0.7,0.9,13
Cc1ccc(C(=O)C2CCN(CC(=O)Nc3nc(C)cs3)CC2)cc1,0.76,48,0.5,0.1,90*
CCCOc1ccc(C(CC(=O)O)NC(=O)c2ccc3c(c2)OCO3)cc1 (stereo unspecified),0.77,-1,1,0.9,13
Clc1ccc(CON/C=N/c2ncnc3sccc23)c(Cl)c1,2,15,0.8,0.8,22
CCCCNC(=O)C1CCN(c2nc(OC)nc(OC)n2)CC1,1.1,/,/,/,/
Cc1ccc(-n2nnnc2Sc2nc([N+](=O)[O-])nn2C)cc1C,-0.8,/,/,/,/
N=c1sccn1CC(=O)Nc1ccc(Cl)c(S(=O)(=O)N2CCOCC2)c1,0.42,-3,1,0.7,25
CC(=O)c1cccc(NC(=O)CN(c2ccc(C)cc2)S(=O)(=O)c2cccc3nonc23)c1,-1.1,46,0.5,0.3,72*
O=C1CC(N2CCN(c3ccc(F)cc3)CC2)C(=O)N1Cc1cccs1 (stereo unspecified),-0.7,30,0.7,0.7,33
COC(=O)c1cc(NS(=O)(=O)c2ccc(NC(C)=O)cc2)cc(C(=O)OC)c1,0.29,53*,0.5,0.6,38
O=C(COc1ccccc1)N1CCN(C(=O)c2cccs2)CC1,0.12,29,0.7,0.8,16
O=C(CCCCCCN1C(=O)c2ccccc2C1=O)N1CCC(c2ccccc2)C1 (stereo unspecified),-0.32,/,/,/,/
COc1ccc(C(c2nnnn2Cc2ccc(F)cc2)N2CCN(c3ccccc3)CC2)cc1 (stereo unspecified),-3.4*,22,0.8,0.7,27
NS(=O)(=O)c1cccnc1Nc1c(Cl)cccc1Cl,0.01,60*,0.4,0.5,46
COc1ccc(-n2nnnc2-c2ccccc2)cc1,-0.43,76*,0.2,0.6,35
SMILES,PTK2B oligo ant,CYP2C19 inh,CYP2C19 activ,CYP2C9 activ,CYP2C9 inhib
CC1(C)Cc2c(C#N)c(OCC(=O)c3ccc(Cl)cc3)nc(-c3ccco3)c2CO1,-0.03,59*,0.4,0.8,18
CCOc1ccc(CN(C(=O)c2oc3cc(C)ccc3c2C)C2CCS(=O)(=O)C2)cc1 (stereo unspecified),-0.68,73*,0.3,0.1,87*
O=c1ccc2cc(S(=O)(=O)Nc3ccc(F)cc3)ccc2o1,-0.08,98*,0,0.5,46
CC(C(=O)N1CCCc2ccccc21)N1CCN(S(=O)(=O)c2ccccc2F)CC1 (stereo unspecified),-0.13,46,0.5,0.7,32
COc1ccc(CC(=O)Nc2c3c(nn2-c2ccccc2C)CS(=O)C3)cc1 (stereo unspecified),0.61,/,/,/,/
COc1cccc(NC(=O)CNS(=O)(=O)c2ccc3nc(C)sc3c2)c1,0.65,5,1,0.7,35
CCC1(C)Cc2ccccc2C(Nc2c(C)n(C)n(-c3ccccc3)c2=O)=N1 (stereo unspecified),-0.37,-8,1.1,0.9,7
Cc1c(C(c2ccc([N+](=O)[O-])cc2)c2c(C)n(C)n(-c3ccccc3)c2=O)c(=O)n(-c2ccccc2)n1C,-0.48,-4,1,1.2,-18
CCn1c(SCC(=O)Nc2ccccc2C(=O)OC)nc2c1c(=O)n(C)c(=O)n2C,/,32,0.7,0.6,42

# Compound activity as filed in PubChem BioAssay.
